According to PubChem BioAssay (NCI):
Values joined by “and” are separate entries in the source; they are usually repeats but may differ in a detail not shown here. Equal entries are not always repeated. This is part of a sample that, as a whole, favours compounds with a hit. Of some 83,000 tested, about 20% had one in any assay.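 Cells were grown in 96-well plates and exposed to the test compound at a single concentration for 48 hours; results are reported as percent growth, with values below 10 considered active.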 Active and inactive are the calls of the source.

How the values were obtained:
Assay in all cases: NCI-60 one-dose screen, 48 h (100 = growth as untreated, 0 = no growth, -100 = all killed)
[1] = tested on: NCI-H23 lung
[2] = tested on: NCI-H226 lung
[3] = tested on: NCI-H322M lung
[4] = tested on: NCI-H460 lung
[5] = tested on: HOP-92 NSCLC
[6] = tested on: A549/ATCC NSCLC
[7] = tested on: 786-0 renal
[8] = tested on: COLO 205 colon
[9] = tested on: DU-145 prostate
[10] = tested on: K-562 leukemia
[11] = tested on: MALME-3M melanoma
[12] = tested on: MDA-MB-231 breast
[13] = tested on: RXF 393 renal
[14] = tested on: SF-268 CNS
[15] = tested on: SF-295 CNS
[16] = tested on: SF-539 CNS
[17] = tested on: UACC-257 melanoma
[18] = tested on: M14 melanoma
[19] = tested on: HOP-62 NSCLC
[20] = tested on: NCI-H522 lung; settings: 10 µM unless noted

Cc1[nH]c(-c2nc3ccccc3[nH]2)c(C)c1C(=O)NC(C)C1CCCCC1 (stereo unspecified)
growth ([1]; 10 µM): 87.1% (inactive)
growth ([1]; 100 µM): -84.8% (active)
growth ([2]; 10 µM): 81.1% (inactive)
growth ([2]; 100 µM): -53% (active)
growth ([3]; 10 µM): 89.1% (inactive)
growth ([3]; 100 µM): -96.3% (active)
growth ([4]; 10 µM): 98.1% (inactive)
growth ([4]; 100 µM): -72% (active)
growth ([5]; 10 µM): 78.7% (inactive)
growth ([5]; 100 µM): -50.9% (active)
growth ([6]; 10 µM): 90.5% (inactive)
growth ([6]; 100 µM): -40.2% (active)
growth ([7]; 10 µM): 95.2% (inactive)
growth ([7]; 100 µM): -31.1% (active)
growth ([8]; 10 µM unless noted): -60.3% [100 µM] (active)
growth ([9]; 10 µM): 98.8% (inactive)
growth ([9]; 100 µM): -96.3% (active)
growth ([10]; 10 µM): 68.7% (inactive)
growth ([10]; 100 µM): -24.3% (active)
growth ([11]; 10 µM): 82.1% (inactive)
growth ([11]; 100 µM): -72.6% (active)
growth ([12]; 10 µM): 70.3% (inactive)
growth ([12]; 100 µM): -70.8% (active)
growth ([13]; 10 µM): 77.2% (inactive)
growth ([13]; 100 µM): -92% (active)
growth ([14]; 10 µM): 94.9% (inactive)
growth ([14]; 100 µM): -71.4% (active)
growth ([15]; 10 µM): 101% (inactive)
growth ([15]; 100 µM): -88.8% (active)
growth ([16]; 10 µM): 89.4% (inactive)
growth ([16]; 100 µM): -97.7% (active)
growth ([17]; 10 µM): 87% (inactive)
growth ([17]; 100 µM): -64.6% (active)
growth ([18]; 10 µM): 83.1% (inactive)
growth ([18]; 100 µM): -73.2% (active)

CNC(=O)c1cccc(-c2ccc3c(N4CCOC[C@@H]4C)nc(N4CCOC[C@@H]4C)nc3n2)c1
growth ([1]; 10 µM unless noted): 18.3% (inactive) and 10.2% (inactive)
growth ([2]; 10 µM unless noted): -11.5% (active) and -2.84% (active)
growth ([3]; 10 µM unless noted): 6.83% (active) and -14.6% (active)
growth ([19]; 10 µM unless noted): -3.27% (active) and -14.6% (active)
growth ([4]; 10 µM unless noted): 11.4% (inactive) and 9.46% (active)
growth ([5]; 10 µM unless noted): -25.3% (active) and -21.5% (active)
growth [20]: 10.4% (inactive) and -11.1% (active)
growth ([6]; 10 µM unless noted): 4.83% (active) and -7.57% (active)
growth ([7]; 10 µM unless noted): 0.967% (active) and -5.74% (active)
growth ([8]; 10 µM unless noted): 4.53% (active) and -11.4% (active)
growth ([9]; 10 µM unless noted): 12.2% (inactive)
growth ([10]; 10 µM unless noted): 25.3% (inactive) and 12.6% (inactive)
growth ([11]; 10 µM unless noted): -32.1% (active) and -46.6% (active)
growth ([12]; 10 µM unless noted): 6.14% (active) and 4.21% (active)
growth ([13]; 10 µM unless noted): -28.8% (active) and -33.9% (active)
growth ([14]; 10 µM unless noted): 9.04% (active) and 13.7% (inactive)
growth ([15]; 10 µM unless noted): -37.4% (active) and -36.6% (active)
growth ([16]; 10 µM unless noted): -26.5% (active) and -40.2% (active)
growth ([17]; 10 µM unless noted): -21.2% (active) and -25.5% (active)
growth ([18]; 10 µM unless noted): -3.53% (active) and -5.57% (active)

CCCCCCCCCCCCCCCc1ccc(Cl)c(O)c1Cl (tested in a mixture with another compound)
growth ([1]; 0.25 µM): 19.1% (inactive)
growth ([1]; 10 µM): 88.8% (inactive)
growth ([2]; 0.25 µM): 5.35% (active)
growth ([2]; 10 µM): 93.6% (inactive)
growth ([3]; 0.25 µM): 61.5% (inactive)
growth ([3]; 10 µM): 107% (inactive)
growth ([19]; 0.25 µM): 19% (inactive)
growth ([19]; 10 µM): 97.5% (inactive)
growth ([4]; 0.25 µM): 5.78% (active)
growth ([4]; 10 µM): 104% (inactive)
growth ([6]; 0.25 µM): 38.5% (inactive)
growth ([6]; 10 µM): 71.9% (inactive)
growth ([7]; 0.25 µM): 15.6% (inactive)
growth ([7]; 10 µM): 107% (inactive)
growth ([8]; 0.25 µM): 49.3% (inactive)
growth ([8]; 10 µM): 114% (inactive)
growth ([9]; 0.25 µM): 18.4% (inactive)
growth ([9]; 10 µM): 106% (inactive)
growth ([10]; 0.25 µM): 30.5% (inactive)
growth ([10]; 10 µM): 92.3% (inactive)
growth ([11]; 0.25 µM): 22.7% (inactive)
growth ([11]; 10 µM): 100% (inactive)
growth ([12]; 0.25 µM): 59.1% (inactive)
growth ([12]; 10 µM): 97.9% (inactive)
growth ([13]; 0.25 µM): 60.3% (inactive)
growth ([13]; 10 µM): 106% (inactive)
growth ([14]; 0.25 µM): 31.4% (inactive)
growth ([14]; 10 µM): 94.9% (inactive)
growth ([15]; 0.25 µM): 29.1% (inactive)
growth ([15]; 10 µM): 109% (inactive)
growth ([16]; 0.25 µM): 15.9% (inactive)
growth ([16]; 10 µM): 103% (inactive)
growth ([17]; 0.25 µM): 52.1% (inactive)
growth ([17]; 10 µM): 80.7% (inactive)
growth ([18]; 0.25 µM): 41% (inactive)
growth ([18]; 10 µM): 92.2% (inactive)
